Calls of active or inactive are those of the source. Unless noted, how the calls were made is not given here.

The source of these data is PubChem BioAssay.

Test [1] is described as follows: HepG2 liver cancer cell viability effects, profiling panel, resazurin fluorescence, 24 h, PK04 Diversity Set (AID 1172). The settings on record: higher = more signal.
A short description of test [2]: basal S. cerevisiae growth modulation, no modifier, primary screen, OD600, strain BY4716, 24 h, basal condition (AID 1173). Particulars: OD600, 24 h, higher = more signal, called active from +8 up or from −8 down.
Test [3] in a line: MM1S myeloma cell viability, profiling panel, resazurin fluorescence, basal, 24 h, PK04 Diversity Set (AID 1174). The settings on record: higher = more signal, called active from +8 up or from −8 down. Background: Resazurin is reduced to fluorescent resorufin, in cell work by metabolically active cells.
The target in test [4] is Dihydroorotate dehydrogenase (quinone), mitochondrial (Plasmodium falciparum (isolate 3D7)) (UniProt Q08210). Briefly: PfDHODH enzyme inhibitors, primary screen, biochemical, C-terminal His tag, absorbance 600 nm (AID 1175).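 Further: recombinant parasite enzyme with a five histidine tag at its C terminus.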 The settings on record: DCIP absorbance 600 nm, higher = more signal, called active from +8 up or from −8 down.
Test [5] can be described thus: P. aeruginosa biofilm formation inhibitors, primary screen, strain PAO1, LB-PBS medium, absorbance 600 nm (AID 1176). Particulars: P. aeruginosa PAO1 growth/biofilm, A600, 12 h; higher = more signal.
The nature of test [6]: S. cerevisiae RM11-1a growth modifiers, primary screen, strain RM11-1a, OD600, basal, 24 h (AID 1177).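 Further: cultures grown under basal conditions with no added stressor.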 The settings on record: OD600, 24 h, higher = more signal, called active from +8 up or from −8 down.
Test [7] is described as follows: E. coli acrAB mutant growth effects, primary screen, E. coli filamentation inducers, strain DRC39, OD650, 24 h (AID 1178).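 Further: growth measured as culture turbidity by optical density at 650 nm.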 Particulars: higher = more signal, called active from +8 up or from −8 down.
The nature of test [8]: E. coli acrAB mutant growth effects, primary screen, E. coli filamentation inducers, strain DRC39, OD650, 48 h (AID 1179).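 Further: screen aims at cell division blockers that make cells filament.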 Particulars: E. coli DRC39 delta-acrAB growth, higher = more signal, called active from +8 up or from −8 down.
Test [9] is described as follows: RPMI8226 myeloma cell viability, profiling panel, resazurin fluorescence, basal, 24 h, PK04 Diversity Set (AID 1180).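 Further: RPMI8826 multiple myeloma cell line at 5000 cells per well.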 Particulars: higher = more signal.
Test [10] addresses E3 ubiquitin-protein ligase XIAP (Homo sapiens) (UniProt P98170). Briefly: XIAP binders, primary screen, biophysical, small-molecule microarray, fluorescence 635 nm (AID 1181).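 Further: score merges 667 nm emission and signal to noise over triplicate slides.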 The settings on record: small-molecule microarray binding, higher = more signal.
The test system of test [11] is XIP peptide (Xip251-270) binding. Briefly: small-molecule binders of XIP peptide, primary screen, biochemical, small-molecule microarray, fluorescence 635/667 nm, 0.1 µg/mL protein (AID 1182). Particulars: fluorescent protein binding, 635 nm, higher = more signal, called active from +8 up or from −8 down.
Test [12] concerns XIP peptide (Xip251-270). Briefly: small-molecule binders of XIP peptide, primary screen, biochemical, small-molecule microarray, fluorescence 635/667 nm, 0.5 µg/mL protein (AID 1183). The settings on record: small-molecule microarray binding, fluorescence 635 nm; higher = more signal.
The nature of test [13]: Plasmodium falciparum growth inhibition, primary screen, strain 3D7, DAPI fluorescence, 100 nL (AID 1184).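 Further: parasites grown inside human red blood cells in medium with human serum.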 The settings on record: P. falciparum 3D7 growth, 3 d, higher = more signal.
In test [14] the target is Homeobox protein Hox-A13 (Mus musculus) (UniProt Q62424). The experiment in a line: inhibitors of HoxA13-DNA binding, primary screen, biochemical, fluorescence polarization, labeled oligonucleotide (AID 1185). Particulars: 15 min, higher = more signal, called active from +8 up or from −8 down.
Test [15] can be described thus: inhibitors of hydroxyurea-induced Chk1 phosphorylation, primary screen, imaging, HeLa, phospho-Chk1 antibody, percent positive cells (AID 1186). The settings on record: hydroxyurea-induced phospho-Chk1 immunofluorescence imaging, higher = more signal.
Test [16] can be described thus: inhibitors of hydroxyurea-induced Chk1 phosphorylation, primary screen, imaging, HeLa, phospho-Chk1 nuclear intensity (AID 1187). Particulars: hydroxyurea-induced phospho-Chk1 immunofluorescence imaging, higher = more signal.

Sequence of Homeobox protein Hox-A13 (Mus musculus) (Q62424 whole entry, looked up): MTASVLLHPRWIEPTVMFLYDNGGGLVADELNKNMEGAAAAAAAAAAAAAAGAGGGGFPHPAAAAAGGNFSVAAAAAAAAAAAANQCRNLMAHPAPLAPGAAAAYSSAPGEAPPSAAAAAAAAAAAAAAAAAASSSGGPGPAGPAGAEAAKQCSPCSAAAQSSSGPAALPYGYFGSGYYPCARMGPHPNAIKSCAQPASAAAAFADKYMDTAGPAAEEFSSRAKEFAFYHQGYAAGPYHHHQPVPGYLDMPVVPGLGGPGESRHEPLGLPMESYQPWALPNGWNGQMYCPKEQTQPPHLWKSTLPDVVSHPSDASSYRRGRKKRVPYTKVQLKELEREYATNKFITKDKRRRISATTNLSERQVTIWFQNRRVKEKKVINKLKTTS
Sequence of Dihydroorotate dehydrogenase (quinone), mitochondrial (Plasmodium falciparum (isolate 3D7)) (Q08210 whole entry, looked up): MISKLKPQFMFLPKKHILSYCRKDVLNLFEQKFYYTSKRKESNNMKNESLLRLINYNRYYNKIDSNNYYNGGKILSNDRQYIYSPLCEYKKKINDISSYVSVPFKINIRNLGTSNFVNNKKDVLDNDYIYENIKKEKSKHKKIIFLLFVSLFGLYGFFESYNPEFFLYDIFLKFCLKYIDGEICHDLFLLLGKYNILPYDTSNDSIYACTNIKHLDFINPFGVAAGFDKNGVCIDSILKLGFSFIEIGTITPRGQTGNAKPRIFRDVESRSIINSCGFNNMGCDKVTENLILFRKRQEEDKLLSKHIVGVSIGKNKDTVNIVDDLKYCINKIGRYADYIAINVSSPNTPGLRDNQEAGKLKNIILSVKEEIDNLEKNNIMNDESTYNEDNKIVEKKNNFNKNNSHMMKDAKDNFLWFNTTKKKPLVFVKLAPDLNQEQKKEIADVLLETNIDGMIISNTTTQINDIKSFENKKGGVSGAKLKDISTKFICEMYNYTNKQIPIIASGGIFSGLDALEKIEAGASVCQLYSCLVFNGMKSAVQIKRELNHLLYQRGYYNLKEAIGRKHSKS
Sequence of E3 ubiquitin-protein ligase XIAP (Homo sapiens) (P98170 whole entry, looked up): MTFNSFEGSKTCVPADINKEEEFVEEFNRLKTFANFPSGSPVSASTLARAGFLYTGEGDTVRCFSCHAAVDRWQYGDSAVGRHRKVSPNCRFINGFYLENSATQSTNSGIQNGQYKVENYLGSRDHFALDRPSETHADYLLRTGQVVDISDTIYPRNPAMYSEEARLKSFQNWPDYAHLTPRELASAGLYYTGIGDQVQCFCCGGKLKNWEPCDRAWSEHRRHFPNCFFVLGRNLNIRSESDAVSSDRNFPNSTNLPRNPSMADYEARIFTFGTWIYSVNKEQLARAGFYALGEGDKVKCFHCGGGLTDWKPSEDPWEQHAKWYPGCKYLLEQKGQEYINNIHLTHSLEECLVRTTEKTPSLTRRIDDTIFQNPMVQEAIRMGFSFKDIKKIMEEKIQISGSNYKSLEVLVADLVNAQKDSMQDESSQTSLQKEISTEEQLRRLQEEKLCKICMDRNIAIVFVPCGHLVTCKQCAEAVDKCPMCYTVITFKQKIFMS

On to `CCOC(=O)C1=C(C(=O)OCC)N(S(=O)(=O)CC[Si](C)(C)C)[C@H](c2ccccc2)CC1`, for which the z-score in test [1] was 0.95; in test [2] it was 1.77 (inactive); in [3] it was -2.4 (inactive); in [5], 0.201 (inactive); in test [6] it was 1.73 (inactive); in test [7], -0.203 (inactive). Further, the z-score in test [8] is -0.238 (inactive); in test [9], -4.03; in test [13] it was -1.81; in [14] it was -2.79 (inactive); in test [15] it was -0.184 (inactive); in test [16] it was -0.535 (inactive). The composite z-score is -0.493 (inactive) in test [4], -0.127 in test [10], -0.177 (inactive) in test [11] and 0.201 in [12].

Turning to `O=C1O[C@H](c2ccccc2)[C@H](c2ccccc2)N2[C@H]1[C@@H](C(=O)NC[C@H](O)c1ccccc1)[C@]1(C(=O)Nc3ccc(C#CCCO)cc31)[C@H]2c1ccccc1OCCO`, the z-score in [1] was 1.19; in test [2], 0.904 (inactive); in test [3], -1.12 (inactive); in [5] it was 0.517 (inactive); in [6], 1.48 (inactive); in test [7], 0.439 (inactive). Besides, the z-score is -0.467 (inactive) in [8]; -0.591 in [9]; -1.4 in test [13]; -4 (inactive) in [14]; 0.125 (inactive) in [15]; 0.46 (inactive) in test [16]. For the same compound, the composite z-score was -0.532 (inactive) in test [4], -0.209 in test [10], 0.419 (inactive) in [11] and 0.693 in [12].

As for `CN1C(=O)C2C(C1=O)C1C=C(c3ccc(CO)cc3)C2C(c2cccs2)N1C` (configuration not stated), the z-score is -0.584 in [1]; -1.59 (inactive) in [2]; -0.446 (inactive) in test [3]; -2.71 (inactive) in test [5]; -0.0654 (inactive) in [6]; 0.596 (inactive) in [7]. Further, the z-score was 0.346 (inactive) in test [8]; 0.343 in test [9]; -2.32 in [13]; -6.12 (inactive) in [14]; -0.89 (inactive) in test [15]; -0.76 (inactive) in test [16]. In addition, the composite z-score was -1.46 (inactive) in [4], -0.444 in test [10], 0.482 (inactive) in [11] and -0.202 in test [12].

On to `COc1ccc(C(O)C2C=CC3C(=O)N(C)C(=O)C3N2Nc2ccc([N+](=O)[O-])cc2[N+](=O)[O-])cc1OCc1ccccc1` (configuration not stated), for which the z-score was -0.448 in test [1]; 0.944 (inactive) in test [2]; -1.27 (inactive) in test [3]; -0.0067 (inactive) in test [5]; 0.371 (inactive) in test [6]; -0.98 (inactive) in test [7]. Moreover, the z-score in test [8] was -0.383 (inactive); in test [9], -1.39; in [13], 0.664; in test [14] it was -2.98 (inactive); in [15], 0.47 (inactive); in test [16], 0.219 (inactive). Moreover, the composite z-score was 0.37 (inactive) in [4], 0.165 in test [10], -0.237 (inactive) in [11] and 0.753 in [12].

For the compound `[N-]=[N+]=NCc1ccccc1[C@@H]1OC(c2ccc(OCCCO)cc2)=N[C@]1(Cc1ccccc1)C(=O)NCc1ccccc1`, the z-score in [1] is 0.771; in [2], 0.467 (inactive); in test [3], -0.0664 (inactive); in [5], -0.223 (inactive); in test [6] it was 1.7 (inactive); in test [7], -0.0548 (inactive). For the same compound, the z-score in test [8] is 0.065 (inactive); in test [9] it was -0.484; in [13], -2.24; in [14], 2.8 (inactive); in [15], -0.306 (inactive); in [16], -0.144 (inactive). In addition, the composite z-score was 0.101 (inactive) in test [4], 0.1 in [10], 0.362 (inactive) in [11] and 0.573 in [12].

Take `NCCCC[C@@H]1NC(=O)[C@H]2C[C@@H](C(=O)O)[C@@H](c3cccc(OCCO)c3)N2C1=O`: the z-score in [1] was -0.578; in test [2] it was -0.0349 (inactive); in [3] it was 0.152 (inactive); in test [5] it was 0.628 (inactive); in [6] it was 1.08 (inactive); in test [7] it was 0.191 (inactive). In addition, the z-score in test [8] was -0.28 (inactive); in test [9] it was -0.438; in [13], -0.0736; in test [14] it was 6.28 (inactive); in test [15], 0.0547 (inactive); in [16] it was -0.62 (inactive). Moreover, the composite z-score in [4] is -6.64 (inactive); in test [10] it was 0.201; in test [11] it was 0.505 (inactive); in test [12] it was 0.86.

With `NC(=O)N1C(=O)C2C(C1=O)C1C=C(CCCO)C2C(c2ccc(CN3CCCC3)cc2)N1Cc1cccc(OC(F)(F)F)c1` (configuration not stated), the z-score in [1] was -0.708; in test [2], -0.491 (inactive); in test [3], -0.504 (inactive); in test [5] it was -0.66 (inactive); in test [6] it was -0.219 (inactive); in test [7], -0.385 (inactive). Further, the z-score in [8] is -0.579 (inactive); in [9], -0.884; in test [13] it was -2.28; in [14], -7.26 (inactive); in [15], 0.0295 (inactive); in [16] it was 0.298 (inactive). The composite z-score in test [4] is -4.9 (inactive); in [10], 0.101; in test [11] it was 0.106 (inactive); in test [12] it was -0.133.
